This note sets out measurements from PubChem BioAssay (NCI).

A short description of this test: NCI Yeast Anticancer Drug Screen. Data for the cln2 rad14 strain (AID 165).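 Note: 0% = growth equal to vehicle treated cultures.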 The settings on record: S. cerevisiae cln2 rad14 strain, hits give high values. How it is done: Growth inhibition of yeast strains with defined genetic alterations is measured as a screen for potential anti-cancer activity. Selected strains with alterations in DNA damage repair or cell cycle control were exposed to compounds and growth inhibition was measured relative to vehicle treated controls. The strain used in this assay is cln2 rad14

[1] abbreviates: at 5.0 µM (retest, dose inferred, filed as 0.5).
Setting [2] is: at 50.0 µM (retest, dose inferred, filed as 5.0).

This is part of a sample that, as a whole, favours compounds with a hit. Of some 79,000 tested, about 15% had one in any assay. Values without a mark were called inactive. Activity calls are given as the source filed them. Cut-off read from the data, not from the text of the source: active = growth inhibition above about 70%; inactive = the rest.

`O=[N+]([O-])c1ccc2c(c1)/C(=N/O)c1ccccc1-2`: the growth inhibition is -10% under setting [1], 4% under setting [2] and 46.2% (at 50.0 µM).

For the compound `Nc1ccc(S(=O)(=O)N2CCCc3ccccc32)cc1`, the growth inhibition by setting is: under setting [1], 2%; under setting [2], 23%; (at 50.0 µM) 74.2% (active).

Regarding `O=C(C1=NNC(c2ccccc2)C1C(=O)c1ccccc1)c1ccccc1` (configuration not stated), the growth inhibition runs as follows: under setting [1], 2%; under setting [2], 67%; (at 50.0 µM) 67%.

On to `O=[N+]([O-])c1ccc(C=NC2CCCCC2)c([N+](=O)[O-])c1`, for which the growth inhibition reads like this: under setting [1], -5%; under setting [2], 25%; (at 50.0 µM) -0.85%.

`O=C(O)Cc1c[nH]c2ccccc12`: the growth inhibition runs as follows: under setting [1], 9%; under setting [2], -12%; (at 50.0 µM) 49%.

As for `CC1=C(C#N)C(=O)N(C)C(=O)C1(Cl)Cl`, the growth inhibition is 0% under setting [1], -12% under setting [2] and 14.6% (at 50.0 µM).

In the case of `CCN(CC)C(=O)CCCC1CCCCC1`, the growth inhibition was 0% under setting [1], 11% under setting [2] and -9% (at 50.0 µM).

Consider `Cc1ccc(/C=C2\CCC/C(=C\c3ccc(O)c(CN4CCCCC4)c3)C2=O)cc1`, for which the growth inhibition under setting [1] is 7%, the growth inhibition under setting [2] is 27% and the growth inhibition (at 50.0 µM) was 42.1%.

As for `O=[N+]([O-])c1ccc2c(c1)Cc1cc(Cl)ccc1-2`, the growth inhibition under setting [1] is -5%, the growth inhibition under setting [2] is 3% and the growth inhibition (at 50.0 µM) is 81.4% (active).

Consider `CCN(CC)CCOc1cccc2c1C(=O)c1c(O)cccc1C2=O`, for which the growth inhibition is 5% under setting [1], 38% under setting [2] and 74.3% (active) (at 50.0 µM).

For the compound `NC(=S)C(=S)N/C=C(/c1ccc(Cl)cc1)S(=O)(=O)Cc1ccc(Cl)cc1`, the growth inhibition is -19% under setting [1], 97% (active) under setting [2] and 94.8% (active) (at 50.0 µM).

On to `COc1ccc(Nc2nc3ccccc3s2)cc1`, for which the growth inhibition was -7% under setting [1], -14% under setting [2] and -66% (at 50.0 µM).

With `CC(C)(C)C1=CC(=CC=C2C=CN(CCO)C=C2)C=C(C(C)(C)C)C1=O`, the growth inhibition runs as follows: under setting [1], 0%; under setting [2], 60%; (at 50.0 µM) 31.8%.

For `CCOC(=O)c1c(C)c2c(n1C)CCc1sc(N)nc1-2`, the growth inhibition reads like this: under setting [1], -1%; under setting [2], 26%; (at 50.0 µM) 43.3%.
